Hits are enriched below; roughly 2.8% of the tested compounds scored in any of these assays.
POLB inh: DNA polymerase beta (human) inhibition; P06746; Pol beta primer extension/strand displacement, fluorescence kinetic; Potency, µM (titrated, usually from 114 µM), inactives show at the highest dose activity change, negative = inhibition, actives largely listed as inhibitors; 340,000 compounds, 1.3% hits; further: potency means the concentration at half of the fitted maximal effect; on the % scale 0 is the no-effect control and ±100 the full control effect
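Pol beta (10 nM) and compounds were preincubated 15 min at room temperature, then 50 nM substrate (final) started primer extension/strand displacement. Reads were taken at 0 and 10 min; concentration-response data were fitted to a four-parameter Hill equation.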
PI4K2A inh: inhibitors of human PI4K2A; Q9BTU6; purified PI4K2A, ADP-Glo luminescence, 1 h; active compounds read low; activity change, negative = inhibition, % at 76.9 µM; 420,000 compounds, 0.13% hits; AID 1346378; in the data active means activity change below about -50%; inconclusive means mostly about -30% to -49%;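 further: -100% = wells without enzyme as full effect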
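Compounds are screened against recombinant PI4K2A using PI as substrate and ATP, the latter dispensed at 300 microM. Reactions run one hour at ambient temperature before ADP-Glo detection; full inhibition defined by wells lacking enzyme.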
POLI inh: DNA polymerase iota (human) inhibition; 390,000 compounds, 1% hits; Pol iota fluorescent replication assay, 10 min; Potency, µM (doses to about 115 µM), for inactives: at the top dose activity, negative = inhibition, most hits filed as inhibitors; AID 588590; Q9UNA4; further: potency means the concentration at half of the fitted maximal effect
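Pol iota at 10 nM preincubated 15 min with compounds at room temperature; reaction started with fluorescent substrate, 50 nM final. Fluorescence read kinetically at 0 and 10 min; buffer-only wells as negative control.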
Pol kappa inh-1: blocks human DNA polymerase kappa activity; Q9UBT6; purified Pol kappa, fluorescent DNA synthesis assay, 10 min; Potency, µM (highest dose often 107 µM), for the others: top-dose activity, negative = inhibition, usual class: inhibitors; 400,000 compounds, 0.53% hits; AID 588579; further: potency means the concentration at half of the fitted maximal effect; on the % scale 0 is the no-effect control and ±100 the full control effect
Target sequence (Q9UBT6 whole entry, looked up): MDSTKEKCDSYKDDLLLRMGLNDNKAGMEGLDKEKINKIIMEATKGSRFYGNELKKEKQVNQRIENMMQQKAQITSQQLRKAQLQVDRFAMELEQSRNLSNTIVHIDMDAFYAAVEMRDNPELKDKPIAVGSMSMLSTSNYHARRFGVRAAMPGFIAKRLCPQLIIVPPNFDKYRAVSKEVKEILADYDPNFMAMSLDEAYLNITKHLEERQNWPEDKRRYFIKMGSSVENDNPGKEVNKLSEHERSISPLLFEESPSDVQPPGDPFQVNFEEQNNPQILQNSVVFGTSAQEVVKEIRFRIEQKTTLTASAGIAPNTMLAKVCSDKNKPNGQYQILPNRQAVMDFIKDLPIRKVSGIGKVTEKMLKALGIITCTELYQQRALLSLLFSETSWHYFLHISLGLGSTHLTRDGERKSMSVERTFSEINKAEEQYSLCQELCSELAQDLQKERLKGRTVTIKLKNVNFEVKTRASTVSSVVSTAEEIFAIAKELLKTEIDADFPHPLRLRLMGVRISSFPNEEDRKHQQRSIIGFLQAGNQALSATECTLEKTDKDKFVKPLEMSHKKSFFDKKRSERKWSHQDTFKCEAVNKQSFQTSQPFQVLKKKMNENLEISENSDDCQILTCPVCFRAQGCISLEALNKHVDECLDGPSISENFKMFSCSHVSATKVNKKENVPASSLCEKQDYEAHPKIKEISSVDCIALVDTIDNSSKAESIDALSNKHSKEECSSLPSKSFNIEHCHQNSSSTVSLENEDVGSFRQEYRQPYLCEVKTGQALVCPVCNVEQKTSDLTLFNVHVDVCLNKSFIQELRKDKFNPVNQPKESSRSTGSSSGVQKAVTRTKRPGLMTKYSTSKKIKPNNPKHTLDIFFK
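Here, compound and 10 nM enzyme are combined for 15 min at room temperature; adding 50 nM substrate (final) starts DNA synthesis, tracked by fluorescence at 0 and 10 min against buffer-only wells.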
Pol eta inh-1: DNA polymerase eta (human) inhibition | recombinant Pol eta, fluorescent DNA replication assay | Potency, µM (doses to about 114 µM), for inactives: top-dose activity change, negative = inhibition, usual class: inhibitors | 390,000 compounds, 1.2% hits | Q9Y253; further: potency means the concentration at half of the fitted maximal effect; on the % scale 0 is the no-effect control and ±100 the full control effect
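Fluorescent replication assay: 50 nM final substrate added after a 15 min room-temperature compound preincubation with 10 nM enzyme. Signal taken at 0 min and again at 10 min.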
PI5P4Ka inh: inhibitors of human PI5P4K alpha | P48426 | PI5P4Kalpha enzyme, ADP-Glo luminescence, 60 min; active compounds read low | max response, % | 330,000 compounds, 1.2% hits; active means max response of -50% or lower; inconclusive means between -30% and -50%; inactive means -30% or higher; further: value at the top dose of about 77 µM; on the % scale 0 is the no-effect control and ±100 the full control effect
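ADP-Glo luminescence end-point after a 60 min room-temperature kinase reaction. PI5P4Kalpha and substrate in HEPES pH 7.4 buffer with EGTA, 0.1% CHAPS and 5% DMSO; ATP at 5 microM final.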
PGK validate: validation of Trypanosoma brucei phosphoglycerate kinase inhibitors | shares compounds with Pol kappa inh-1 | TbPGK coupled GAPDH assay, Kinase-Glo luminescence | Potency, µM (series often up to 57.5 µM), for the others: at the highest dose activity change, negative = inhibition, actives largely listed as inhibitors | 500 compounds, 79% hits; further: potency means the concentration at half of the fitted maximal effect; on the % scale 0 is the no-effect control and ±100 the full control effect; nearly all actives have a fitted effect of over 65% in size
Pol iota confirm: Inhibitors of human DNA polymerase iota, confirmation. 1,500 compounds, 77% hits. Potency, µM, usual class: inhibitors. shares compounds with Pol kappa inh-1. AID 720496. Pol iota primer extension, TAMRA/BHQ fluorescence; further: potency means the concentration at half of the fitted maximal effect
Pol kappa inh-2: confirmation of human DNA polymerase kappa inhibitors; AID 720501; shares compounds with Pol eta inh-1; 920 compounds, 76% hits; purified Pol-kappa, fluorescent strand-displacement substrate; Potency, µM, actives largely listed as inhibitors; further: potency means the concentration at half of the fitted maximal effect
Pol eta inh-2: confirmation of human DNA polymerase eta inhibitors; 2,600 compounds, 64% hits; Pol eta primer extension, TAMRA/BHQ fluorescence, 10 min; Potency, µM, actives largely listed as inhibitors; shares compounds with Pol eta inh-1; further: potency means the concentration at half of the fitted maximal effect
An asterisk follows results filed as active; ? = inconclusive; · = no result given; ! = not active in a repeat. Unless noted, the call rests on the fitted dose curve; in most records, active means well fitted curve in the direction sought with a large enough effect; inconclusive means small, poorly fitted or top-dose-only effect, or another doubt; inactive means no such curve, though single readings can be large; an effect the other way counts as inactive or inconclusive.

SMILES | POLB inh | PI4K2A inh | POLI inh | Pol kappa inh-1 | Pol eta inh-1 | PI5P4Ka inh | Pol iota confirm | Pol eta inh-2 | others
Cn1ccsc1=NC(=O)c1ccc([N+](=O)[O-])o1 | 8% | -10 | 25µM* | ? | 40µM* | -60* | 34* | 43*
COc1ccc(CCNC(=O)Cn2nc(C)c3c(C)n(-c4ccc(C)cc4)nc3c2=O)c(OC)c1 | 35µM* | -13 | ? | -23% | ? | · | 67* | 85* | Pol kappa inh-2=27*
CCC(C)[C@H]1CNC(=O)C(=O)N1CC1CCCCC1 (stereo partly drawn) | · | · | · | · | · | -4 | · | ·
CC1C(=O)Nc2ccc(S(=O)(=O)NCc3ccc(N(C)C)cc3)cc2NC1=O (stereo not drawn) | -7% | -12 | 9% | 2% | ? | · | · | ?
Cc1ccc(-n2cccc2/C=C2\C(=N)N3N=C(c4ccco4)SC3=NC2=O)cc1 | 10µM* | -5 | 20µM* | ? | 14µM* | ? | ? | 76*
O=C(O)c1cc(O)c2c(c1)C(=O)c1cccc(O)c1C2=O | 11µM* | -5 | 40µM* | 50µM* | 50µM* | -91* | 67* | 76* | Pol kappa inh-2=47*
COc1cc2oc(=O)c(CC(=O)NCc3ccc(OC)c(OC)c3)c(C)c2cc1Cl | -12% | -1 | 17% | 1% | -9% | · | · | ·
COc1ccc(C2/C=C\CN(S(=O)(=O)CC34CCC(CC3=O)C4(C)C)CC(=O)N2Cc2ccc(F)cc2)cc1 (stereo not drawn) | · | · | 2% | 8% | · | · | · | ·
O=C(O)c1cccc(-c2ccc(/C=C3/SC(=Nc4ccccc4)N(Cc4cccnc4)C3=O)o2)c1 | ? | 3 | ? | ? | 7.1µM* | -29 | 38* | 43* | PGK validate=6.5µM*;Pol kappa inh-2=21*
CCn1c(SCc2cccc(Br)c2)nnc1-c1nonc1NC(C)=O | -14% | 0 | 14% | -3% | -1% | · | · | ·
Cc1cccc2c1NC(=O)C2=O | · | -2 | 8.9µM* | 50µM* | 8.9µM* | -17 | 42* | 17* | Pol kappa inh-2=15*
Oc1ccccc1C1C=C(c2ccc3c(c2)OCO3)NC(c2ccc(F)c(Br)c2)N1 (stereo not drawn) | · | · | ? | 7% | · | · | · | ·
O=C(O)c1cccc(-n2cccc2/C=C/[N+](=O)[O-])c1 | 3.5µM* | -25 | ? | 14µM* | 2.8µM* | -88* | 15* | 5.4* | PGK validate=21µM*
O=C(COc1ccc2c(c1)OCO2)Nc1nccs1 | 50% | ? | 15% | -8% | 8% | ? | · | · | PGK validate=?
C[C@H]1CN(c2ccc(Br)cc2)C(=O)[C@@H]1CC(=O)Nc1ccccc1 | · | -3 | · | · | -15% | 7 | · | ·
CCCCNC(=O)c1ccc2c(=O)n(Cc3ccc(OC)cc3)c(=O)[nH]c2c1 | 26% | -1 | 17% | -1% | -18% | · | · | ·
O=Cc1cn(CCC(=O)O)nc1-c1cccc2ccccc12 | -30% | 0 | 11% | -7% | -14% | 10 | · | ·
COC(=O)/C=C1/S/C(=N/N=C/c2ccco2)NC1=O | 0% | 1 | 124% | -2% | -18% | 0 | · | ·
O=C(COC(=O)c1ccc(OC(F)(F)F)cc1)Nc1ncccn1 | · | 1 | ? | ? | 18µM* | 0 | 60* | 76* | Pol kappa inh-2=?
Cc1ccc(C2=NN=C(NC(=O)CSc3nc(C)cc(C)n3)SC2)cc1 | -19% | · | · | · | · | · | · | ·
O=C(O)c1ccc(N=Nc2c(O)ccc3ncccc23)cc1 | 5µM* | -28 | 4µM* | 28µM* | 2.8µM* | ? | 34* | 15* | Pol kappa inh-2=11*
Cc1ccccc1-n1c(SC/C(O)=C(\C#N)c2nc3ccccc3[nH]2)nnc1-c1ccncc1 | ? | 3 | ? | -31% | ? | ? | · | ·
CCOCCCNC(=O)c1ccc(-n2c(-c3ccccc3)cc3c2CCCC3)cc1 | 9% | 7 | 61% | -12% | 6% | · | · | ·
CC1=C/C(=C\c2ccc(Br)o2)C(=O)O1 | 6.3µM* | -11 | 10µM* | 25µM* | 2.2µM* | ? | 17* | 11* | PGK validate=3.7µM*;Pol kappa inh-2=17*
Cc1nnc(N2CCCC(C(=O)NCc3ccccc3)C2)c2nn(-c3ccccc3)c(C)c12 (stereo not drawn) | 29% | 0 | 22% | -1% | -11% | · | · | ·
SMILES | POLB inh | PI4K2A inh | POLI inh | Pol kappa inh-1 | Pol eta inh-1 | PI5P4Ka inh | Pol iota confirm | Pol eta inh-2 | others
Cc1ccc(C(=O)Nc2ccc(-c3nc4ccccc4[nH]3)cc2)cc1Br | · | · | · | · | · | · | 67* | ?
Cc1ccc(/C=N/c2sc3c(c2C#N)CCC3)o1 | 8% | -1 | ? | -7% | ? | -21 | · | ·
N#CNC(=O)c1ccc(-n2cccc2/C=C2\NC(=O)N(CC(=O)Nc3ccc(Cl)cc3)C2=O)cc1 | · | · | · | · | · | · | 6.7* | ? | Pol kappa inh-2=4.7*
O=C1CC(=O)N(Cc2ccco2)C(=O)N1 | 8.9µM* | ? | 3.2µM* | 8.9µM* | 3.5µM* | · | 3.4* | 5.4* | PGK validate=0.92µM*
O=C(O)CSc1cc(C(=O)c2ccccc2O)cn2c(=O)c3c4c(sc3nc12)CCCC4 | ? | 1 | ? | 45µM* | ? | ? | 27* | ?
COc1cc(NS(=O)(=O)c2ccc(NC(=S)NC(=O)/C=C/c3ccco3)cc2)ncn1 | 18µM* | -7 | ? | 7.1µM* | 2.2µM* | -56* | 17* | 4.3* | PGK validate=4.6µM*
CC(=O)OCON[N+]([O-])=NC1CCCCC1 | · | · | -10% | 1% | · | · | · | ·
CC1(OC(=O)c2ccc(Cl)nc2)C(=O)C=C2C=C3CCCN3C=C2C1=O (stereo not drawn) | 25µM* | -25 | ? | 50µM* | 14µM* | ? | 67* | 48*
